# Assay results from PubChem BioAssay (Tox21).
# Values without a mark were called inactive. Results filed as inconclusive are left out. Calls of active or inactive are those of the source. Unless noted, calls follow the shape of the dose curve; as a rule, active = well fitted curve in the direction sought with a large enough effect in the repeat runs; inconclusive = weak or mixed curves; inactive = no such curve, though single readings can be large; an effect the other way counts as inactive or inconclusive.
# Experiment: qHTS assay for small molecules that induce genotoxicity in human embryonic kidney cells expressing luciferase-tagged ATAD5 - cell viability (AID 651634; calls by dose curve; also: nearly all actives have a fitted effect of over 25% in size)
# Settings: HEK293T ATAD5-luc cells viability, CellTiter-Fluor, 15.5 h; series mostly up to 83.3 µM; activity, negative = cytotoxicity: at the top concentration
# How it was run: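 Cytotoxicity counter-readout: after 15.5 hr compound treatment at 37C, live-cell protease activity in ATAD5-luciferase HEK293T cells measured by CellTiter-Fluor fluorescence, 30 min development at 37C.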
# % is scaled to controls: 0 for no effect and ±100 for the full control effect.
Compound,"activity, negative = cytotoxicity",outcome
CCCCS,8.42% [at 95.3 µM],
CCNC(=O)C(C)OC(=O)Nc1ccccc1 (centres undefined),21%,
CC(C)(Sc1cc(C(C)(C)C)c(O)c(C(C)(C)C)c1)Sc1cc(C(C)(C)C)c(O)c(C(C)(C)C)c1,11.5% [at 39.1 µM],
O=C(O)CCC(=O)Nc1ccc(S(=O)(=O)Nc2nccs2)cc1,4.78% [at 39.1 µM],
CCCCC(CC)CCC(CC(C)C)OS(=O)(=O)O (centres undefined),,inactive
Cc1ccccc1C#N,20.5%,
COC(=O)c1ccccc1Cl,-7.27%,
Cc1ccc2cccnc2c1,4.37%,
Cc1cc(N)no1,5.31% [at 95.3 µM],
CN(C)CCC[C@@]1(c2ccc(F)cc2)OCc2cc(C#N)ccc21,18.3%,
CCN(CC)CC,2.58% [at 95.3 µM],
C=C(C)C(=O)OCCOC1CC2CC1C1C=CCC21 (centres undefined),15.1% [at 95.3 µM],
O=C(O)CCCCCCCCCC(=O)O,12.5%,
CC(O)CCCCn1c(=O)c2c(ncn2C)n(C)c1=O (centres undefined),3.13%,
C=CC(=O)CC,8.25% [at 95.3 µM],
CCOCCOCCOC(C)=O,-4.23% [at 95.3 µM],
CCCCCC(=O)CC,10.9% [at 95.3 µM],
C/C=C(\C)C=O,-3.2% [at 95.3 µM],

Compound,"activity, negative = cytotoxicity",outcome
NC[C@H]1O[C@H](O[C@H]2[C@H](O)[C@@H](O[C@H]3O[C@H](CO)[C@@H](O)[C@H](N)[C@H]3O)[C@H](N)C[C@@H]2N)[C@H](N)[C@@H](O)[C@@H]1O,,inactive
Cc1ccc(NC(N)=O)cc1,16.9% [at 95.3 µM],
CC(C)(O)CCCC1=CCC(C=O)CC1 (centres undefined),11.8% [at 95.3 µM],
CCCC(=O)OC,12.8%,
CCc1ccc(CC)cc1,15.9% [at 95.3 µM],
CCCCCCCCCCCCCCCC(=O)OC,19.2% [at 39.1 µM],
O=S(=O)(O)CC(O)CCl (centres undefined),10.8%,
CC[N+](C)(CC)CC,7.63%,
CCCCCCCCCCCCCCCCN(C)C,-13.5% [at 8.08 µM],
Cc1cc(C)c(C)c(C)c1,5.7%,
O=C(O)COc1ccc2ccccc2c1,5.7%,
Cc1ccc(O)c([N+](=O)[O-])c1,16.4% [at 95.3 µM],
Cc1ccc(N)nc1,-3.42%,
CCCC(C)C(O)CC (centres undefined),9.9%,
N=C(N)N,13.1%,
CN1C(CCl)Nc2cc(Cl)c(S(N)(=O)=O)cc2S1(=O)=O (centres undefined),-4.83%,
CC(C)(C)C(=O)CC(=O)C(C)(C)C,13.7% [at 95.3 µM],

# Experiment: qHTS assay for small molecule disruptors of the mitochondrial membrane potential - cell viability (AID 720634; calls by dose curve;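 also: human HepG2 liver cancer cells; nearly all actives have a fitted effect of over 20% in size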)
# Settings: HepG2 viability, ATP luminescence (CellTiter-Glo), 1 h; series mostly up to 83.2 µM; activity change, negative = cytotoxicity: at the top concentration
# How it was run: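 Cytotoxicity was quantified from ATP content by CellTiter-Glo luminescence in the same wells as the MMP dye read-out. HepG2 (2,000 cells/well) were plated overnight and exposed to compounds for 1 hr at 37 C.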
row,Compound,"activity change, negative = cytotoxicity"
1,Cc1ccccc1C#N,8.47%
2,COC(=O)c1ccccc1Cl,-11.3%
3,Cc1cc(N)no1,1.55% [at 95.3 µM]
4,O=C(O)CCCCCCCCCC(=O)O,-0.725%
5,O=S(=O)(O)CC(O)CCl (centres undefined),-10.2%

# Experiment: qHTS assay for small molecule disruptors of the mitochondrial membrane potential (AID 720635)
# Settings: HepG2 mitochondrial membrane potential, Mito-MPS dye ratio; series mostly up to 83.2 µM; ratio activity, negative = MMP loss: at the top concentration
# How it was run: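 HepG2 cells (2,000/well) attached overnight at 37C, then took compound for 1 hr at 37C, 5% CO2. Mito-MPS dye was added for 30 min; fluorescence was read at 490/535 nm (monomers) and 540/590 nm (aggregates).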
Compound,"ratio activity, negative = MMP loss",Potency
CCCCS,13% [at 95.3 µM],
CC(C)(Sc1cc(C(C)(C)C)c(O)c(C(C)(C)C)c1)Sc1cc(C(C)(C)C)c(O)c(C(C)(C)C)c1,5.27% [at 39.1 µM],
O=C(O)CCC(=O)Nc1ccc(S(=O)(=O)Nc2nccs2)cc1,11.8% [at 39.1 µM],
CC(O)CCCCn1c(=O)c2c(ncn2C)n(C)c1=O (centres undefined),14.2%,
CCOCCOCCOC(C)=O,21.2% [at 95.3 µM],
NC[C@H]1O[C@H](O[C@H]2[C@H](O)[C@@H](O[C@H]3O[C@H](CO)[C@@H](O)[C@H](N)[C@H]3O)[C@H](N)C[C@@H]2N)[C@H](N)[C@@H](O)[C@@H]1O,,inactive
Cc1ccc(NC(N)=O)cc1,19.1% [at 95.3 µM],
CCCC(=O)OC,21.8%,
CCc1ccc(CC)cc1,11.1% [at 95.3 µM],
O=C(O)COc1ccc2ccccc2c1,-12.6%,
Cc1ccc(O)c([N+](=O)[O-])c1,9.16% [at 95.3 µM],
Cc1ccc(N)nc1,21.1%,
CCCC(C)C(O)CC (centres undefined),-7.97%,
N=C(N)N,12%,

# Experiment: qHTS assay to test for compound auto fluorescence at 590 nm (red) in HepG2 cells (AID 720674)
# Settings: HepG2 autofluorescence, red 540/590 nm, 1 h; series mostly up to 91.3 µM; fluorescence, relative to Rose Bengal: at the top concentration
# How it was run: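 Intrinsic compound fluorescence in the red window (Ex/Em 540/590 nm) is measured in attached HepG2 cells exposed for 1 hr, DMSO vehicle as baseline, benchmarked to Rose Bengal sodium.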
Compound,"fluorescence, relative to Rose Bengal",outcome
CCCCS,0.0256% [at 95.7 µM],
CCNC(=O)C(C)OC(=O)Nc1ccccc1 (centres undefined),0.0451%,
CC(C)(Sc1cc(C(C)(C)C)c(O)c(C(C)(C)C)c1)Sc1cc(C(C)(C)C)c(O)c(C(C)(C)C)c1,0.757% [at 18.6 µM],
O=C(O)CCC(=O)Nc1ccc(S(=O)(=O)Nc2nccs2)cc1,-0.131% [at 18.6 µM],
CCCCC(CC)CCC(CC(C)C)OS(=O)(=O)O (centres undefined),,inactive
Cc1ccccc1C#N,-0.0807%,
COC(=O)c1ccccc1Cl,-0.235%,
Cc1ccc2cccnc2c1,0.247%,
Cc1cc(N)no1,-0.0067% [at 95.7 µM],
CN(C)CCC[C@@]1(c2ccc(F)cc2)OCc2cc(C#N)ccc21,-0.407% [at 46 µM],
CCN(CC)CC,0.0133% [at 95.7 µM],
C=C(C)C(=O)OCCOC1CC2CC1C1C=CCC21 (centres undefined),0.134% [at 95.7 µM],
O=C(O)CCCCCCCCCC(=O)O,-0.154%,
CC(O)CCCCn1c(=O)c2c(ncn2C)n(C)c1=O (centres undefined),-0.884% [at 46 µM],
C=CC(=O)CC,0.265% [at 95.7 µM],
CCOCCOCCOC(C)=O,0.0912% [at 95.7 µM],
CCCCCC(=O)CC,-0.0389% [at 95.7 µM],
C/C=C(\C)C=O,0.12%,

Compound,"fluorescence, relative to Rose Bengal",outcome
NC[C@H]1O[C@H](O[C@H]2[C@H](O)[C@@H](O[C@H]3O[C@H](CO)[C@@H](O)[C@H](N)[C@H]3O)[C@H](N)C[C@@H]2N)[C@H](N)[C@@H](O)[C@@H]1O,,inactive
Cc1ccc(NC(N)=O)cc1,-0.0644%,
CC(C)(O)CCCC1=CCC(C=O)CC1 (centres undefined),0.0877% [at 95.7 µM],
CCCC(=O)OC,0.276%,
CCc1ccc(CC)cc1,0.075%,
CCCCCCCCCCCCCCCC(=O)OC,0.0004% [at 18.6 µM],
O=S(=O)(O)CC(O)CCl (centres undefined),0.207%,
CC[N+](C)(CC)CC,0.408%,
CCCCCCCCCCCCCCCCN(C)C,0.017% [at 3.72 µM],
Cc1cc(C)c(C)c(C)c1,-0.0012%,
O=C(O)COc1ccc2ccccc2c1,-0.143%,
Cc1ccc(O)c([N+](=O)[O-])c1,-0.172% [at 95.7 µM],
Cc1ccc(N)nc1,-0.158%,
CCCC(C)C(O)CC (centres undefined),-0.036%,
N=C(N)N,-0.143% [at 46 µM],
CN1C(CCl)Nc2cc(Cl)c(S(N)(=O)=O)cc2S1(=O)=O (centres undefined),0.0379% [at 46 µM],
CC(C)(C)C(=O)CC(=O)C(C)(C)C,-0.0307% [at 95.7 µM],
